Experimental data: PubChem BioAssay (NCI)
This is part of a sample that, as a whole, favours compounds with a hit. Of some 83,000 tested, about 20% had one in any assay.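 Testing used 96-well plates and a 48-hour single-concentration exposure. Example: -40 means 40% of the starting cells died.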 A number with no mark means an inactive call. Active and inactive are the calls of the source. The calls were made as follows: active = growth percent below 10; inactive = the rest.

Key:
Experiment in all cases: NCI-60 one-dose screen, 48 h (100 = growth as untreated, 0 = no growth, -100 = all killed)
Conditions in all cases: 10 µM unless noted
NCI-H23 lung = tested on: NCI-H23 lung
NCI-H226 lung = tested on: NCI-H226 lung
NCI-H322M lung = tested on: NCI-H322M lung
HOP-62 NSCLC = tested on: HOP-62 NSCLC
NCI-H460 lung = tested on: NCI-H460 lung
HOP-92 NSCLC = tested on: HOP-92 NSCLC
NCI-H522 lung = tested on: NCI-H522 lung
A549/ATCC NSCLC = tested on: A549/ATCC NSCLC
786-0 renal = tested on: 786-0 renal
COLO 205 colon = tested on: COLO 205 colon
DU-145 prostate = tested on: DU-145 prostate
K-562 leukemia = tested on: K-562 leukemia
MALME-3M melanoma = tested on: MALME-3M melanoma
MDA-MB-231 breast = tested on: MDA-MB-231 breast
RXF 393 renal = tested on: RXF 393 renal
SF-268 CNS = tested on: SF-268 CNS
SF-295 CNS = tested on: SF-295 CNS
SF-539 CNS = tested on: SF-539 CNS
UACC-257 melanoma = tested on: UACC-257 melanoma
M14 melanoma = tested on: M14 melanoma

SMILES | growth (NCI-H23 lung) | growth (NCI-H226 lung) | growth (NCI-H322M lung) | growth (HOP-62 NSCLC) | growth (NCI-H460 lung) | growth (HOP-92 NSCLC) | growth (NCI-H522 lung) | growth (A549/ATCC NSCLC) | growth (786-0 renal) | growth (COLO 205 colon) | growth (DU-145 prostate) | growth (K-562 leukemia) | growth (MALME-3M melanoma) | growth (MDA-MB-231 breast) | growth (RXF 393 renal) | growth (SF-268 CNS) | growth (SF-295 CNS) | growth (SF-539 CNS) | growth (UACC-257 melanoma) | growth (M14 melanoma)
COC(=O)N[C@H]1CCc2c(Br)c(OC)c(OC)c(OC)c2-c2ccc(SC)c(=O)cc21 | 31.3% | 12.5% | 28% | 29.7% | -14.1% (active) | -0.443% (active) | 8.44% (active) | 18.3% | 10.9% | -52.5% (active) | -1.4% (active) | 6.78% (active) | 28.6% | -12.3% (active) | 16.8% | 17.7% | 9.53% (active) | -6.59% (active) | 67.4% | 2.58% (active)
CNC(=O)Oc1ccc2c(c1)OCO2 | 103% | 103% | 107% | 102% | 106% | 108% | 103% | 100% | 107% | 103% | 108% | 90.1% | 104% | 101% | 113% | 102% | 101% | 102% | 102% | 107%
CC1=C(CCCOC(=O)[C@H](N)CC(C)C)C2=C(C)C3(CC3)[C@@](C)(O)C(=O)C2=C1 | -27.6% (active) | 0.712% (active) | 18.5% | -13% (active) | 2.82% (active) | -13.6% (active) | 31.3% | 0.0474% (active) | 1.3% (active) | -46.1% (active) | 11.6% | 101% | -44.7% (active) | 11.5% | -74.7% (active) | 14.6% | -5.7% (active) | -7.07% (active) | 24.4% | -33.2% (active)
COC(=O)[C@H](Cc1ccccc1)NC(=O)c1csc([C@@H](C[C@H](C(C)C)N(C)C(=O)[C@@H](NC(=O)[C@H]2CCCCN2C)C2CC2)OC(C)=O)n1 | 23.9% | 27.7% | 46.1% | -2.57% (active) | 1.93% (active) | -3.94% (active) | -28.7% (active) | 14.2% | 11.7% | -66.6% (active) | 6.13% (active) | 3.82% (active) | 67.8% | -1.7% (active) | 75.8% | 19.2% | 3.79% (active) | -14.4% (active) | 54.2% | -5.77% (active)
CN1C(=O)C(=Cc2cn(Cc3ccccc3)c3ccccc23)C(=O)N(C)C1=O | 80.4% | -71% (active) | 72.3% | 73.6% | 0.11% (active) | 65.1% | 92.6% | 81.7% | 93.9% | 1.43% (active) | 103% | 51.1% | 91.3% | 75.5% | 56.9% | 95.4% | 34.7% | 86.2% | 27.9% | 92.6%
O=C1C2C(C(=O)[N]1[Hg][c]1ccccc1)C1(Cl)C(Cl)=C(Cl)C2(Cl)C1(Cl)Cl (stereo not given) | -8.01% (active) | 82.9% | 45.1% | 47.2% | -20.9% (active) | -84.5% (active) | -87.4% (active) | 78.7% | 26% | -96.5% (active) | -86.6% (active) | 4.39% (active) | -78.4% (active) | -2.38% (active) | -98.6% (active) | -66.4% (active) | 67.8% | 10.3% | -67.8% (active) | -82.3% (active)
CC12CC=CCC1CCC1C2CCC2(C)C(c3ccc(=O)oc3)CCC12O (stereo not given) | -44.2% (active) | -90.6% (active) | -19.9% (active) | -65.2% (active) | -70.4% (active) | 1.77% (active) | -19.9% (active) | -37.7% (active) | -42.4% (active) | -43.6% (active) | -98% (active) | 3.02% (active) | -51.8% (active) | -4.41% (active) | -46.5% (active) | -62.2% (active) | -36.7% (active) | -93.7% (active) | -52.8% (active) | -28% (active)
CCCCCCCC[n+]1ccc2ccccc2c1 | 36.5% | 61.4% | 99.2% | 77.2% | 73.9% | 52% | 29.8% | 88.7% | 75.5% | 59% | 82.7% | 22.6% | 42.4% | 67% | 97.4% | 80.4% | 67% | 62.6% | 20% | 42.6%
CC[S][Hg][Cl] | 102% | 113% | 101% | 119% | 110% | 113% | -46.7% (active) | 98.8% | 109% | 124% | 103% | 75.4% | 118% | 114% | 124% | 103% | 112% | 105% | 97.3% | 106%
O=C(N/N=C\c1ccc(N(CCCl)CCCl)cc1Cl)c1cccnc1 | 70.5% | -48.5% (active) | 133% | 72.2% | 7.56% (active) | 74.3% | 116% | 60.4% | 66.9% | 83% | 94.4% | 82% | 116% | 85% | 82.8% | 99.1% | 59.6% | 95.3% | -10.9% (active) | 98%
CCCC[C@H](NC(=O)[C@H]1CCCN1C)C(=O)N(C)[C@H](C[C@@H](OC(C)=O)c1nc(C(=O)N[C@@H](Cc2ccccc2)C[C@H](C)C(=O)OCC)cs1)C(C)C | 24.4% | 37.2% | 33.3% | 21.8% | 7.53% (active) | 7.16% (active) | -12.1% (active) | 8.16% (active) | 3.94% (active) | -66.7% (active) | 12.8% | 9.85% (active) | 49.5% | 3.51% (active) | 25.3% | 25.8% | 13.3% | 0.375% (active) | 46.1% | -12% (active)
Cn1cc(C=O)c2nccnc21 | 94.9% | 120% | 123% | 113% | 104% | 82% | 78.2% | 96.8% | 119% | 109% | 118% | 101% | 106% | 111% | 112% | 123% | 101% | 108% | 102% | 120%
CC(=O)O[C@H](C[C@H](C(C)C)N(C)C(=O)[C@@H](NC(=O)[C@H]1CCCCN1C)C(C)C)c1nc(C(=O)N[C@@H](Cc2ccccc2)C[C@H](C)C(=O)O)c(CCOCc2ccccc2)s1 | 24.3% | -56.8% (active) | 33.5% | 29.6% | 5.98% (active) | 5.5% (active) | -47.4% (active) | 13% | 7.14% (active) | -42% (active) | -9.34% (active) | 7.14% (active) | 23.3% | 9.48% (active) | 18.3% | 11.6% | -19.8% (active) | -31.5% (active) | 54.5% | -29.4% (active)
Nc1c(F)cc(-c2nc3cc(F)ccc3[se]2)cc1Br | 17.4% | -16.3% (active) | 46.9% | 39.8% | 3.18% (active) | 49.7% | 67.1% | 22.5% | 95.4% | 5.84% (active) | 98.8% | 98.5% | 87% | 17.8% | 74.8% | 98.6% | 74.5% | 87.6% | 85.4% | 88%
CN(C)CC(C(=O)Cc1ccccc1)c1ccccc1 (stereo not given) | 83.6% | 125% | 102% | 106% | 102% | 86.3% | -81.3% (active) | 97.5% | 9.78% (active) | 5.72% (active) | -10.7% (active) | 47.2% | 37.5% | 106% | 6.5% (active) | 30.6% | 113% | 5.03% (active) | 5.79% (active) | 36%
